Only some compounds are listed: those with a hit (about 2.8% of all), similar ones and a draw of the others.
KKLEB cytotox – cytotoxicity in KKLEB CF airway cells, primary screen, cytotoxicity control for CF NF-kB inhibitor project, cell-based, uHTS, fluorescence assay plates. KKLEB CF airway cells viability, ATPlite luminescence, overnight; hits give low values; cells stimulated with P. aeruginosa culture filtrate. activity change (cytotoxicity), % at 5 µM. 360,000 tested, 0.36% active;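 active = corrected activity change at or below -50% at 5 µM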
HIF-2a block – HIF-2a reporter inhibitors, primary screen, luminescence, 786-0 RCC cells. 360,000 tested, 0.72% active. AID 624352, 2012. inhibition, % at 18.8 µM. 786-0 RCC cells HIF-2a reporter, luciferase luminescence, overnight;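 active = inhibition of the luminescence signal of 40% or more relative to plate controls, in a single-dose primary screen at 18.75 µM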
CF NFkB block – inhibitors of PAF-induced NF-kB signaling, primary screen, cell-based, GFP fluorescence, uHTS. KKLEB NF-kB-GFP reporter, GFP fluorescence overnight. inhibition, % at 5 µM. 360,000 tested, 0.86% active. AID 588850, 2011;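 active = at least 50% inhibition at 5 µM, scaled per plate between neutral and stimulator controls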;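 note: PAF is a Pseudomonas aeruginosa culture filtrate used as stimulus; plate controls were PAF-stimulated DMSO wells for no effect and unstimulated DMSO wells for full effect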
TRPM1 prom inh – inhibitors of MITF-dependent TRPM1 promoter reporter, primary screen, cell-based, SK-MEL-5, single point, luciferase | AID 488899, 2010 | inhibition, % at 12.5 µM | SK-MEL-5 TRPM1 promoter luciferase, 24 h | 330,000 tested, 0.83% active;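 active = mean inhibition across replicates of 60% or more, whatever share of single replicates reaches that level; inconclusive = some that reach 60%, reason not given; inactive = mean inhibition across replicates below 60%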
Peg3 prom inh – Peg3 promoter-driven luciferase inhibitors, primary screen, cell-based, HeLa, luciferase luminescence. 360,000 tested, 1.7% active. AID 588405, 2011. inhibition, % at 20 µM. HeLa PEG-Prom luciferase reporter, overnight;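 active = inhibition of at least 50% at 20 µM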
Shn3 inh set2 – reduction of Shn3 3'UTR firefly luciferase signal, primary screen, Schnurri-3 inhibitor project, cell-based, Clone20 osteoblasts, set 2; Clone20 osteoblast Shn3 3'UTR firefly luciferase, 24 h; inhibition, % at 12.5 µM; 360,000 tested, 0.52% active;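 active = mean inhibition of at least 75% with every replicate also reaching 75%; inconclusive = mean inhibition at least 75% but some replicate below; inactive = mean inhibition below 75%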;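 note: 0% = median of neutral control wells and 100% = pilot-screen positive control compound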
Numbers without * were called inactive; ? = inconclusive; · = no result shown.

SMILES | KKLEB cytotox | HIF-2a block | CF NFkB block | TRPM1 prom inh | Peg3 prom inh | Shn3 inh set2
COc1cc(OC)cc(C(=O)N[C@H](C(=O)NC2=NCCS2)C(C)C)c1 | -4 | 21 | 2 | 10 | 21 | -7
C[C@H](CO)N1C[C@H](C)[C@@H](CN(C)C(=O)Nc2ccccc2)Oc2c(NC(=O)C3CCCCC3)cccc2C1=O | 1 | 11 | -1 | 11 | 9 | -36
CN(C)C1C(=O)c2ccccc2C1=O | 9 | 14 | -11 | 1 | 0 | 0
Cc1cc(Cl)c2ccc3ccccc3c2n1 | 4 | 13 | 2 | -2 | -15 | 6
CCCCCc1cc(=O)oc2c(C(CCN3CCCCC3)c3cc(OC)c(OC)c(OC)c3)c(OC)cc(OC)c12 (stereo not drawn) | -9 | 10 | 3 | 89* | 90* | 14
O=C(O)CC1(CC(=O)Nc2ccc(F)c(Cl)c2)CCCCC1 | -10 | 11 | 18 | · | 12 | 9
COC(=O)c1ccc(-c2nc3cc(Cl)c(N)cc3s2)cc1 | -53* | -92 | -20 | 16 | 43 | 34
O=C(Nc1ccc(Cl)cc1)Nc1ccc(N2CCCC2)c(S(=O)(=O)Nc2ccccc2Cl)c1 | -41 | -22 | 43 | 71* | 46 | 97*
CC(Sc1nc2ccccc2c(=O)n1C)C(=O)N(C)C1CCCCC1 (stereo not drawn) | -7 | 2 | -2 | 27 | 10 | 88*
O=C(CSc1nc2ccccc2[nH]1)Nc1nc(-c2cccc(Br)c2)cs1 | -13 | 22 | 8 | 0 | 0 | -9
CCCCC(CC)CO (stereo not drawn) | 8 | 8 | 18 | 5 | 110* | 13
CCN(CC)CCOc1ccc(/C(=C(\Cl)c2ccccc2)c2ccccc2)cc1 | 32 | 10 | 39 | -6 | 81* | -38
CCN(CC)CCCNC1=C(Cl)C(=O)c2ccccc2C1=O | -2 | 84* | 65* | 110* | 18 | 24
O=C1C(=Cc2ccccn2)CCc2ccccc21 | -5 | -77 | 61* | · | -72 | -53
CC(C)(C)C(=O)CSc1ccc(S(=O)(=O)N2CCN(Cc3ccccc3)CC2)cn1 | -23 | 12 | 16 | 1 | 7 | 9
CCc1cc(C(=O)N(CCCOC)c2c(N)n(Cc3ccccc3)c(=O)[nH]c2=O)sc1C | 6 | 10 | -21 | 0 | 7 | 8
COc1cc(OC)c2c(-c3ccccc3)cc(=O)oc2c1C(CCN1CCOCC1)c1ccc(N(C)C)cc1 (stereo not drawn) | -11 | 0 | 17 | -2 | -2 | -9
Cc1ccc2[nH]cc(C(=O)CN3CCN(C)CC3)c2c1 | 3 | 2 | -1 | -1 | 5 | -6
C/C(=N\NC(=O)c1ccncc1)c1cccs1 | -2 | -79 | 4 | -12 | -52 | -14
Cc1cc(F)ccc1C(O)c1ncc(-c2ccc3ccccc3c2)[nH]1 (stereo not drawn) | 4 | -83 | -15 | · | -6 | -4
CC(=O)Nc1ccc(/C=C2\Sc3ccccc3C2=O)cc1 | -3 | 50* | 0 | 1 | -109 | -39
COc1ccc(C2c3c(ncn(CCN4CCOCC4)c3=N)Oc3ccc4ccccc4c32)cc1 (stereo not drawn) | -14 | 20 | -14 | 60 | 60* | -15
O=C(N/N=C/c1cc(Cl)ccc1O)C(=O)Nc1ccccc1OC(F)(F)C(F)F | -16 | -9 | 4 | 65* | 60* | 88*
CCc1nc2ccc(C(=O)NC3CCN(Cc4ccccc4)CC3)cn2c1N(C)Cc1cc2ccccc2s1 | -8 | -4 | 31 | · | 94* | 49
CCOC(=O)C(=O)Nc1ccccc1C(=O)Nc1ccc(OC)cc1 | 1 | -2 | 6 | -7 | -25 | -14
COc1ccc(CC(=O)Nc2ccc(-c3noc(-c4ccc(Cl)cc4)n3)cc2)cc1 | -55* | -27 | 43 | 25 | 57* | 21
COc1ccccc1N1CCN(c2ncc(C(=O)N3CCN(c4cccc(Cl)c4)CC3)c3ccccc23)CC1 | -14 | 9 | 2 | 41 | 31 | 93*

High-throughput results from PubChem BioAssay.
